# Measured values as given in the supplement of paper PMC11732987, “Enantioselective OTUD7B fragment discovery through chemoproteomics screening and high-throughput optimisation” (Communications Chemistry, 2025).
# Values without a mark were called inactive.
# How the values were obtained:
# Assay in all cases: log2 ratio of Biotin-Ahx-Ub-VS probe labelling (fragment/DMSO); higher = less target engagement (more negative = stronger competition), active = hit call of the paper (q ≤ 0.05, log2 ratio ≤ -1)
# Conditions in all cases: compound concentration: 200 uM; treatment time: 3 h
# USP16 = USP16 (UniProt Q9Y5T5)
# USP16, sequence (Q9Y5T5 whole entry, looked up, the tested form may be a part): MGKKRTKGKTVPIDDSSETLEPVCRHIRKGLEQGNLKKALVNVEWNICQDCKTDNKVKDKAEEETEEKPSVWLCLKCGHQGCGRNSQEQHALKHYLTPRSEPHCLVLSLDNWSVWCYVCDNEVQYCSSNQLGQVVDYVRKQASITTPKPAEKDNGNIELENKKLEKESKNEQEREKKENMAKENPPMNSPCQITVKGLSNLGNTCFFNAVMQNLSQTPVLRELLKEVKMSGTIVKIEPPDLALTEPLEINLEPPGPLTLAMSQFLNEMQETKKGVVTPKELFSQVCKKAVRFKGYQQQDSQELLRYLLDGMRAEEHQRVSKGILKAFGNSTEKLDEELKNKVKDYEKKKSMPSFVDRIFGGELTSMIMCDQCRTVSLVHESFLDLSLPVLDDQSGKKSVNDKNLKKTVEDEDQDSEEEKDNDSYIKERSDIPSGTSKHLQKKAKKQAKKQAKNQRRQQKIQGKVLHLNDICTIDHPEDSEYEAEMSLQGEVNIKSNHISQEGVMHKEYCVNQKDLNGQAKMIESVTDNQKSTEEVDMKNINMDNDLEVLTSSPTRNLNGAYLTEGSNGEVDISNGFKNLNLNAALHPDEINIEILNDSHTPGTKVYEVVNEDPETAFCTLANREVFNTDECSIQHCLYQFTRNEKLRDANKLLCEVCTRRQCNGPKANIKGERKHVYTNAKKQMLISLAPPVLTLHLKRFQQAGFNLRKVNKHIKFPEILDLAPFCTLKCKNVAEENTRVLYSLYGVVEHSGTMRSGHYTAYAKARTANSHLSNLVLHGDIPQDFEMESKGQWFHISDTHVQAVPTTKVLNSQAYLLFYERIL
# In short: (§1)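 Labelling with Biotin-Ahx-Ub-VS (0.5 µM final, 1 h) followed a 3 h triplicate treatment of HEK293T lysate (495 µg per sample, Tris/CHAPS/IGEPAL buffer with protease inhibitors) with fragment at 200 µM or vehicle. Labelled DUBs were NeutrAvidin-enriched, digested with LysC and trypsin, and run by diaPASEF LC-MS/MS. The values, average log2 fragment/vehicle ratios by unpaired t-test, come from global-median-normalised Spectronaut label-free quantities. Proteins with ≥2 unique peptides were used.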
# USP19 = biological target: T1, USP19 (UniProt O94966)
# T1 sequence (whole entry): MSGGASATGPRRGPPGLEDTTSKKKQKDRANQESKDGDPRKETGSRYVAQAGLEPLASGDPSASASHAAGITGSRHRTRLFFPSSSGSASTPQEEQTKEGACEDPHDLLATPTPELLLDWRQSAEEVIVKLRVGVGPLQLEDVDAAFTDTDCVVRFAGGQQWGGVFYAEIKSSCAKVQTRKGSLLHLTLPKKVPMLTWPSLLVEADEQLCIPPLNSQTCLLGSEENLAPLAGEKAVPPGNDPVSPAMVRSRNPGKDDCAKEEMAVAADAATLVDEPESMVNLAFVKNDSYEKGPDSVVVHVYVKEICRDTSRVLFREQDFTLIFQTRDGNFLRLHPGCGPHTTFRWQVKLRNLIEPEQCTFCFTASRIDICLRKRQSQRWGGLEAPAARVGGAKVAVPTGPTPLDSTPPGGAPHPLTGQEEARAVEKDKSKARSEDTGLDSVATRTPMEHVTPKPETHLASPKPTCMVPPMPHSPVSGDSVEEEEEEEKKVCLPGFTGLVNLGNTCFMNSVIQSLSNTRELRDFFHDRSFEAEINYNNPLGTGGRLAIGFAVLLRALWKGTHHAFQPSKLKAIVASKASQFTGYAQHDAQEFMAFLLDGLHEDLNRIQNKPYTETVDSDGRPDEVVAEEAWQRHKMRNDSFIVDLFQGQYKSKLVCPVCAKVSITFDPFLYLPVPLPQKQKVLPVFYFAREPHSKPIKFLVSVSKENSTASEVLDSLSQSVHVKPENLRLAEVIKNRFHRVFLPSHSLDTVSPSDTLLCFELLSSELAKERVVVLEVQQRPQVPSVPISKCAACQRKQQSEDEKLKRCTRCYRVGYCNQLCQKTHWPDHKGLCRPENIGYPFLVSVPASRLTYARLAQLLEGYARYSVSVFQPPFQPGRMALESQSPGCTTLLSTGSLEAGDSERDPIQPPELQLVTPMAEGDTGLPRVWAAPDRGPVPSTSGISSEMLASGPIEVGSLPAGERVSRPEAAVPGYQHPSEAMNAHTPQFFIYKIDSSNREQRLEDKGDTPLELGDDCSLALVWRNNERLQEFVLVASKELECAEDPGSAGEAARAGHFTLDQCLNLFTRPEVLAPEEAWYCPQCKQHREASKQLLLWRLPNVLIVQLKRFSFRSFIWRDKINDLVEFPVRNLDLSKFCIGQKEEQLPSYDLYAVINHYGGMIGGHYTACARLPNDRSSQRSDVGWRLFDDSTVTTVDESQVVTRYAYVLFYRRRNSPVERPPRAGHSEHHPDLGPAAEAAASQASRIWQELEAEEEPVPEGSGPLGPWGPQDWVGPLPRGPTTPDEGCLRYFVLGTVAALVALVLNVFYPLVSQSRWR
# In short: as §1
# USP24 = USP24 (UniProt Q9UPU5)
# USP24, sequence (Q9UPU5 whole entry): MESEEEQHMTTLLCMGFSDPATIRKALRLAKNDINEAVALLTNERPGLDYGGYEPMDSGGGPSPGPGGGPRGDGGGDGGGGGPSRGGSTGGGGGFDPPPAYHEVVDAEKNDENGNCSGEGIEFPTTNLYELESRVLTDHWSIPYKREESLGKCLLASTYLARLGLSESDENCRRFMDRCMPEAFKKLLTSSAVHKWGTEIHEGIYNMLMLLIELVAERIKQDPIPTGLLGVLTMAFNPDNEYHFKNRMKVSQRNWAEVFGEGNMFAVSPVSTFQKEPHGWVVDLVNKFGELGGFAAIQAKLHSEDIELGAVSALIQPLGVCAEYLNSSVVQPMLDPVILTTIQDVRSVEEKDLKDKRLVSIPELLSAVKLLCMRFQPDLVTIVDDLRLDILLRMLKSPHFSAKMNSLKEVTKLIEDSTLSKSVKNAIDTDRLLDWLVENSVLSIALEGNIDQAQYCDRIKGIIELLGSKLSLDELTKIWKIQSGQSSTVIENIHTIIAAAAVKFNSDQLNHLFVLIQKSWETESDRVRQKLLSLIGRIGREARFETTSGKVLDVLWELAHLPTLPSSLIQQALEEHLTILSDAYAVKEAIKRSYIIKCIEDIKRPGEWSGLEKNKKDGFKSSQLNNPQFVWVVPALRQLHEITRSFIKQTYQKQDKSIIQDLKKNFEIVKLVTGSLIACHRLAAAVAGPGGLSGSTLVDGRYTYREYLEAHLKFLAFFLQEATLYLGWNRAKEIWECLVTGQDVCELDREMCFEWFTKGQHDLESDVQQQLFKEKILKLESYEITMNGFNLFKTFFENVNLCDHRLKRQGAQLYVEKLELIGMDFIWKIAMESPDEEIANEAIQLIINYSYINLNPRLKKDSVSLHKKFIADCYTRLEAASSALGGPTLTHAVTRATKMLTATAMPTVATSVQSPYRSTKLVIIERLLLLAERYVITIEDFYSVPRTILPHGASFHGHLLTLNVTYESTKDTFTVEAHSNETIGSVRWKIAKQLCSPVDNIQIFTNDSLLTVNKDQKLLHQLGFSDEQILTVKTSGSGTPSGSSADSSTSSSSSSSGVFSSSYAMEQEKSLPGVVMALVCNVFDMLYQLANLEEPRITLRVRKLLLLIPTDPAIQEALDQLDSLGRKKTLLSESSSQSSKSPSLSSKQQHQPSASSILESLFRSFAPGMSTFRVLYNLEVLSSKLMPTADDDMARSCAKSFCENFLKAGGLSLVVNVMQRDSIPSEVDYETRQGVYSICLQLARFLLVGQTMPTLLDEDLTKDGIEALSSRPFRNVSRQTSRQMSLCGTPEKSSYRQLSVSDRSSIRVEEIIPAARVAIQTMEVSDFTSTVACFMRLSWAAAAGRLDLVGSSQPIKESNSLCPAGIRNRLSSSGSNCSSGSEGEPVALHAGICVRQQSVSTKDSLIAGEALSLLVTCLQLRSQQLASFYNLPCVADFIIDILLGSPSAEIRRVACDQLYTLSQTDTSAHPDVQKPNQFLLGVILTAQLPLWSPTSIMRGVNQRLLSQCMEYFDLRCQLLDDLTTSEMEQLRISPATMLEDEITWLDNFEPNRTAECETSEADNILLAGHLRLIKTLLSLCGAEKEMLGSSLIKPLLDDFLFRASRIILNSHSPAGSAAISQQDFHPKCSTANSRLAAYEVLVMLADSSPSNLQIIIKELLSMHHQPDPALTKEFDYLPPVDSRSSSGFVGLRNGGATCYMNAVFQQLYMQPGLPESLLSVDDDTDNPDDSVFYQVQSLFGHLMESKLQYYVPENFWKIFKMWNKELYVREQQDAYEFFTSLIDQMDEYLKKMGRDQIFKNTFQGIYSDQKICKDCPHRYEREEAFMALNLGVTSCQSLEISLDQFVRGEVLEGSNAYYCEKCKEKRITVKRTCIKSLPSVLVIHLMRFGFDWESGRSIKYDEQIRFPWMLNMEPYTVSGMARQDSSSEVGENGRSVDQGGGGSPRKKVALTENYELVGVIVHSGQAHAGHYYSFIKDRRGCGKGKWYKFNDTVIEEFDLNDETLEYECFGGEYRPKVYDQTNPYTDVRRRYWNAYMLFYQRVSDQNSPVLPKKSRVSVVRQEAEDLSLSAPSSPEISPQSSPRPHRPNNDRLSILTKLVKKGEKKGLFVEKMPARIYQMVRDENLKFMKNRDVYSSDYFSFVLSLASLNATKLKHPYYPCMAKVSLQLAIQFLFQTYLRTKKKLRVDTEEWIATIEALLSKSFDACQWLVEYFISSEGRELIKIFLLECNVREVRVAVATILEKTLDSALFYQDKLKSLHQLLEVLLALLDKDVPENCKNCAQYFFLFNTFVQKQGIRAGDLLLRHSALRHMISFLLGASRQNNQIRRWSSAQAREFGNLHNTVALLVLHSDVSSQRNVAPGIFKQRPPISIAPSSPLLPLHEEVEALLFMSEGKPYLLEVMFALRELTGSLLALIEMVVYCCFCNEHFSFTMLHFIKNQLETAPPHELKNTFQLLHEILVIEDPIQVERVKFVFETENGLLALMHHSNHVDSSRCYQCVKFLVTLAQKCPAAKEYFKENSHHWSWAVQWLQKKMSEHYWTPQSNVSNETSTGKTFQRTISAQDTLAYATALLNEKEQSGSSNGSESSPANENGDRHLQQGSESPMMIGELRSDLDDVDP
# In short: as §1
# USP25 = biological target: T2, USP25 (UniProt Q9UHP3)
# T2 sequence (whole entry): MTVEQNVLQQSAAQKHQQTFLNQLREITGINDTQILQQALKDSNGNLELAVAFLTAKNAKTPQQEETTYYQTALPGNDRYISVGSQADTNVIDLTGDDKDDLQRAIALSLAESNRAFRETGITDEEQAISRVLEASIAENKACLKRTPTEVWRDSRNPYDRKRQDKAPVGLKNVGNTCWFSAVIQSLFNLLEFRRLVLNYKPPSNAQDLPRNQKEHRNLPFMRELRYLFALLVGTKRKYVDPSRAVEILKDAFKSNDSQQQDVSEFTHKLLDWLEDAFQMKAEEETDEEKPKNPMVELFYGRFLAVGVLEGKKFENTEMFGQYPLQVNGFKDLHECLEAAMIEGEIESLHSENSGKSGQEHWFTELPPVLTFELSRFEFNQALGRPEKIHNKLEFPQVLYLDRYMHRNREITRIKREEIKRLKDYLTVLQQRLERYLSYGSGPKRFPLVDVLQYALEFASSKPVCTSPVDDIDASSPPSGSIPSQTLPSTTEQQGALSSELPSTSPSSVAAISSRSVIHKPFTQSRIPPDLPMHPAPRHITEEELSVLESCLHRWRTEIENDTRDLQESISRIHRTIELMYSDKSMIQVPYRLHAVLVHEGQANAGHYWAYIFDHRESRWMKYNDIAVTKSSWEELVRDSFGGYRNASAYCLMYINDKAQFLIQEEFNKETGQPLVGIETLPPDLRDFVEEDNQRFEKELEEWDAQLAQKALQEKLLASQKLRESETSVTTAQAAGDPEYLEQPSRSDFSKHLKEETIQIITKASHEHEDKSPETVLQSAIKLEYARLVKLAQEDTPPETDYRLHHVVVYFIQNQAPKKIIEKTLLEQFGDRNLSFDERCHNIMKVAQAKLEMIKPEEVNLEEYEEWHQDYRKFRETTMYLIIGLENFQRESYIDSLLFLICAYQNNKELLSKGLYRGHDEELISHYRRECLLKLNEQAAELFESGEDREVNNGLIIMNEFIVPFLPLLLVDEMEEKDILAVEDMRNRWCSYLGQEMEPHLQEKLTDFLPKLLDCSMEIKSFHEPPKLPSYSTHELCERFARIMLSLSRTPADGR
# In short: as §1
# USP28 = biological target: T3, USP28 (UniProt Q96RU2)
# T3 sequence (whole entry): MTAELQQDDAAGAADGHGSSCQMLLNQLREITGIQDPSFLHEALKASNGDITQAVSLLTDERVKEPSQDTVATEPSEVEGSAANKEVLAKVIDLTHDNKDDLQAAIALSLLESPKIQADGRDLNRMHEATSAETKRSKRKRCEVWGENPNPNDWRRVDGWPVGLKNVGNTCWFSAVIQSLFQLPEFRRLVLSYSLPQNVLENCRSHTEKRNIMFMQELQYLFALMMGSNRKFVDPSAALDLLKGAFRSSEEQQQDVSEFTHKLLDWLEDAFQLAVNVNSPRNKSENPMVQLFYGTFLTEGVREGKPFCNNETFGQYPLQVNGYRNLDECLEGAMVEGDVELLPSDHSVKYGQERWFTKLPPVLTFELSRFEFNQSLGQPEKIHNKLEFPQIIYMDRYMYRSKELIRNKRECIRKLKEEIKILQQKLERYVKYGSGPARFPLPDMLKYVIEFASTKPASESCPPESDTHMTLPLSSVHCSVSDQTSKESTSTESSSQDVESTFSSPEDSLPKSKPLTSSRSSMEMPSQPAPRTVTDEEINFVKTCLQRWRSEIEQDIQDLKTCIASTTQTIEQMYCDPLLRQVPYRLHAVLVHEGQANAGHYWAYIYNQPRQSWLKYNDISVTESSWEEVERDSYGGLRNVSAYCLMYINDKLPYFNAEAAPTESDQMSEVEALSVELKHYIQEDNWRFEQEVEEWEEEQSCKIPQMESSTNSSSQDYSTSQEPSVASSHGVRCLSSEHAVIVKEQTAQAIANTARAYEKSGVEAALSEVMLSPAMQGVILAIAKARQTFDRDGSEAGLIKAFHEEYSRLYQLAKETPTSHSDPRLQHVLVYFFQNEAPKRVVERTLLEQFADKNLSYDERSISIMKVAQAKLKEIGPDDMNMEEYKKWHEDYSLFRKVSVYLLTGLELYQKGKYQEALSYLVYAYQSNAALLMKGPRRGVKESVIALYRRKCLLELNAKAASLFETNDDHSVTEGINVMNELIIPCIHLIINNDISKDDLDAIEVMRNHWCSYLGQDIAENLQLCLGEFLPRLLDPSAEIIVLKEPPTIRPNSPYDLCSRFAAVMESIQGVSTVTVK
# In short: as §1
smiles,measurement,setting,value
O=C(CCl)Nc1cccc(C(=O)N2CCSCC2)c1,log2 ratio of Biotin-Ahx-Ub-VS probe labelling,USP16,-0.0446
same,log2 ratio of Biotin-Ahx-Ub-VS probe labelling,USP19,-0.239
same,log2 ratio of Biotin-Ahx-Ub-VS probe labelling,USP24,-0.522
same,log2 ratio of Biotin-Ahx-Ub-VS probe labelling,USP25,-1.17 (active)
same,log2 ratio of Biotin-Ahx-Ub-VS probe labelling,USP28,-0.818
